Laboratory results as given in the supplement of paper PMC3334620.
In all, about 33,000 sequences were measured (“E-score (-0.5 to 0.5)”: median about -0.0059, highest 2% from about 0.26 on). The full list was thinned out, with the highest values kept by preference.

target: T1, Cin5 (UniProt P40917); test: PBM E-score (8-mer binding enrichment) (E-score (-0.5 to 0.5)); higher = stronger / more preferred TF binding; settings: protein concentration: 100 nM; construct: GST-full length
T1 sequence: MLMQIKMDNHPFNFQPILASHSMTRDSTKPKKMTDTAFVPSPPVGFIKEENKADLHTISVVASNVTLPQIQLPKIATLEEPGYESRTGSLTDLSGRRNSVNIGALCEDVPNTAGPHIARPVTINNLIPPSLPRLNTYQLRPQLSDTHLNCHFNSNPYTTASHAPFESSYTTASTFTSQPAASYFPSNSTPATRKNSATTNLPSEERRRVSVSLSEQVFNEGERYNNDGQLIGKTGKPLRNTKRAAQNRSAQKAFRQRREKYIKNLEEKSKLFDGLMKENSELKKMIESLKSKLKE
How it was run: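 Yeast transcription factors, full-length or as DNA-binding domains, were expressed with a GST tag using PURExpress in vitro transcription/translation. At about 100-200 nM they were applied to universal all-10-mer Agilent arrays, double-stranded by primer extension on fresh or once-stripped slides. Fluorescent anti-GST detected bound protein, and masliner normalised the scans. E-scores for ungapped eight-base words, pooled with reverse complements, came from the Universal PBM Analysis Suite.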

Sequence | PBM E-score
CGGTAATC | -0.0552
AGTCGAGG | -0.168
GGTATTTA | 0.0824
AACAATTC | 0.111
AATATGAG | 0.0321
AGATATGC | 0.0698
CTCACATA | 0.164
AAATCATA | 0.198
CAGCTTAA | 0.0109
GATGGTAC | 0.0499
GAATTATC | 0.145
CGCCATCA | -0.202
CATAAATG | -0.125
ACGAGCCC | -0.0676
AATATTGT | 0.28
CTTATGTC | 0.219
ATTTATAA | 0.299
GGCTTACC | 0.169
ATATTATG | 0.379
CAAGGAGG | 0.00169
ATTACCAC | 0.151
AGCAATTC | 0.0771
CGTCTGAA | -0.133
ATATTAAG | 0.122
ATAGCCAC | -0.0146

Sequence | PBM E-score
GGCCAACA | -0.0942
GAGGGGGA | -0.324
ACTAAAGA | -0.0785
CACATAAG | 0.109
ACCCCGAT | 0.155
CGACACCC | -0.0488
AATTACTA | 0.212
CGGGTGTA | 0.0316
ACGGAAAC | -0.00025
AGGGCCAC | -0.194
AGATCTGA | 0.0167
ACATAACC | 0.235
ACCACCCT | -0.163
GTGAGATA | 0.164
CGGCTTAA | 0.19
CATCCCAA | 0.0478
ATTTCCCG | 0.258
CGAGATTA | 0.244
GATTTCGC | 0.262
CATAGCAA | 0.111
GACCGCCA | -0.0859
AGACAATC | 0.112
AAACATGT | 0.261
AAGAAAAT | 0.159
ACTATAAC | 0.0218

Sequence | PBM E-score
ATTACATA | 0.355
TACTATAA | 0.333
ACCGAAGA | 0.0871
CACGAAGA | 0.132
CAATTACA | 0.242
ATATAGTC | 0.258
ATGAATGC | 0.167
CAAGCCTA | -0.16
AGTGCTTA | 0.199
ACAGAACA | 0.136
ATAGTAAC | 0.182
CACGGGCC | -0.296
GTAAGTAA | 0.24
AAGCTTAC | 0.282
GCATATGA | 0.197
TGGTCGAA | -0.242
AATAATCT | 0.345
AACGTAAC | 0.217
AGAACCTG | -0.127
TCGGAACA | 0.29
GTACTCTA | -0.0538
ATTGCTTA | 0.259
AATGCTTA | 0.276
AGGAATAG | 0.0234
CCTGGTAC | -0.1

Sequence | PBM E-score
GTAGATAA | 0.28
GCTCTACC | -0.288
ACCACGAT | 0.161
ACCACAAG | -0.117
AATCGATA | 0.247
GAAATTAA | 0.273
AATTTACG | 0.234
GTCTGAAC | -0.16
CTATAATA | 0.114
ATATTAGA | 0.159
CATAAATA | 0.183
GCTCAAAA | -0.00649
ATATCTCA | 0.277
CGTATGAA | 0.188
TAATCAAA | 0.329
CACGGTGG | 0.0279
ATCGTAAA | 0.0952
AAAAGTTT | 0.00197
ATTAGTCA | 0.341
CCGCATGA | -0.136
ATTATAAA | 0.195
AGCTCTCC | -0.174
CCTTCATC | -0.183
